HttQ103 aggreg = mutant huntingtin aggregation inhibition. actives 1.1% (n = 220,000). PC12 HttQ103-GFP aggregates, Acumen cytometry, 40 h. AID 1688. Potency, µM (top dose mostly 46.1 µM), without a hit: at the highest dose activity change, negative = inhibition, most hits filed as inhibitors; note: potency is the fitted concentration of half-maximal effect; % is set by controls: 0 for no effect and ±100 for the full control effect; nearly all actives have a fitted effect of over 60% in size
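Using laser scanning cytometry, GFP-positive aggregates were counted after lysis of PC12 cells induced with 100 nM tebufenozide to express HTT exon 1 Q103–GFP. Compounds were tested in titration.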
HTT cytoprotect = cytoprotection in Huntington HTT-Q103 PC12 cell model; Potency, µM (doses to about 56.4 µM), without a hit: cytoprotection (ATP increase), usual class: activators; AID 1471; PC12 HTT-Q103 induced, cytoprotection, ATP luminescence, 40 h; actives 0.14% (n = 230,000); note: potency is the fitted concentration of half-maximal effect; % of control where 0% means no effect; nearly all actives have a fitted effect of over 45% in size
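ATP quantification (ATPlite) reports survival of PC12 cells in which tebufenozide, 100 nM final, switches on Htt exon 1 with 103 glutamines linked to GFP; compounds are titrated.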
AT treatment = potential ataxia-telangiectasia treatment; AID 485349; F2112 A-T fibroblasts, KAP-1 phosphorylation AlphaLISA; neocarzinostatin DNA damage 30 min before lysis; Potency, µM (titrated, usually from 57.5 µM), inactives show at the top dose activation, most hits filed as activators; actives 0.19% (n = 320,000); note: potency is the fitted concentration of half-maximal effect; % of control where 0% means no effect; nearly all actives have a fitted effect of over 45% in size
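ATM-like activity read as KAP-1 phosphorylation via AlphaLISA donor/acceptor antibody pairs after lysis and 6 hr at 25C. Cells were ATM-null patient fibroblasts (F2112, hTERT), dosed 60 min, then exposed to the DSB inducer NCS for 30 min.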
mIDH1 inhibitor = inhibitors of human mutant IDH1 R132H | O75874 | IDH1-R132H enzyme, NADPH consumption, diaphorase/resazurin fluorescence | Potency, µM (titrated, usually from 76.6 µM), for the others: top-dose activity change, negative = inhibition, usual class: inhibitors | actives 0.093% (n = 390,000) | AID 602179; note: potency is the fitted concentration of half-maximal effect; % is set by controls: 0 for no effect and ±100 for the full control effect; nearly all actives have a fitted effect of over 65% in size
Target sequence (O75874 whole entry R132H, stated change not applied): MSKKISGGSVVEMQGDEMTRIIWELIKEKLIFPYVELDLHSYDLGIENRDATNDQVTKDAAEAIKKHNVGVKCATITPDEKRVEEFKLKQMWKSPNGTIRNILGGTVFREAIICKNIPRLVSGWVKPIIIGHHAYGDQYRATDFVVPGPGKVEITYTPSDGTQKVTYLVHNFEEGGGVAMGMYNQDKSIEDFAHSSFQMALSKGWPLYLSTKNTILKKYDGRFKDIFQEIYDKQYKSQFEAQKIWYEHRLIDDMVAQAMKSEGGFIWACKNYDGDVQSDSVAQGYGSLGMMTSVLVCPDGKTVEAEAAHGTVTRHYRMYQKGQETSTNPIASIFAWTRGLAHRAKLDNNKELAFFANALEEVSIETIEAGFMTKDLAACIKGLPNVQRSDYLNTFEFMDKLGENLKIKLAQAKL
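IDH1-R132H (0.5 ug/mL dispensed) in pH 7.5 Tris buffer was preincubated 30 min with compound, then given a substrate mix of 0.016 mM NADPH and 2 mM alpha-KG for 80 min at room temperature; remaining NADPH was read by diaphorase/resazurin fluorescence.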
NPSR antag = blocks cAMP signaling of the human neuropeptide S receptor; Q6W5P4; CHO-NPSR cells, cAMP TR-FRET, antagonist mode; Potency, µM (highest dose often 38.3 µM), for inactives: at the top dose activity change, negative = inhibition, usual class: inhibitors; actives 1% (n = 220,000); AID 1461; note: potency is the fitted concentration of half-maximal effect; % is set by controls: 0 for no effect and ±100 for the full control effect; nearly all actives have a fitted effect of over 50% in size
Target sequence (Q6W5P4 whole entry, looked up): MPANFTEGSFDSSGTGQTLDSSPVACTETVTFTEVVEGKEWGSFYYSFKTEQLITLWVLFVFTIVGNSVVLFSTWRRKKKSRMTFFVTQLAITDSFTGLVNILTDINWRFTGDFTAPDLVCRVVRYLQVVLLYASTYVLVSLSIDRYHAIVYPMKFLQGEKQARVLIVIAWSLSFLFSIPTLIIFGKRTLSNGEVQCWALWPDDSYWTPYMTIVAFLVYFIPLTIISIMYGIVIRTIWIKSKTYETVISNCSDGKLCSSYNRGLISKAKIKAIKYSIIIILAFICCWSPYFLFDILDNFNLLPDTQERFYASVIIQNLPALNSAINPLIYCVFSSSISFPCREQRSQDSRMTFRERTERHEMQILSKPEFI
IDH1 autofl = interferes with resorufin fluorescence in IDH1 counter-screen; shares compounds with mIDH1 inhibitor; Resorufin detection reagent fluorescence interference, cell-free; inhibition of signal, % at 51.2 µM; 750 tested, under 10 active; AID 623980;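 note: 0% = wells with normal resorufin and full inhibition = wells lacking resorufin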
WT IDH1 inh = inhibits human wild-type IDH1, mutant selectivity check; shares compounds with mIDH1 inhibitor; actives 9% (n = 750); WT IDH1 enzyme, NADPH diaphorase/resazurin fluorescence; AID 623995; Potency, µM (top dose mostly 115 µM), without a hit: at the top dose activity change, negative = inhibition, actives largely listed as inhibitors;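 note: potency is the fitted concentration of half-maximal effect; 0% = full WT IDH1 enzyme control and full inhibition = no enzyme wells; nearly all actives have a fitted effect of over 55% in size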
IDH1 R132H conf = confirmation of human mutant IDH1 inhibitors; IDH1 R132H enzyme, NADPH diaphorase/resazurin fluorescence; actives 83% (n = 750); shares compounds with mIDH1 inhibitor; Potency, µM (doses to about 76.6 µM), without a hit: top-dose activity change, negative = inhibition, most hits filed as inhibitors; AID 624002; note: potency is the fitted concentration of half-maximal effect; nearly all actives have a fitted effect of over 50% in size
Active calls of the source: *; ? = inconclusive; / = no result shown; [ ] = remark or other dose. In the library only some 1.1% were active in any assay of this set; here they are far more common. Calls come from the whole dose curve; as a rule, active = well fitted curve in the direction sought with a large enough effect; inconclusive = small, poorly fitted or top-dose-only effect, or another doubt; inactive = no such curve, though single readings can be large; an effect the other way counts as inactive or inconclusive.

SMILES | HttQ103 aggreg | HTT cytoprotect | AT treatment | mIDH1 inhibitor | NPSR antag | IDH1 autofl | WT IDH1 inh | IDH1 R132H conf
Cc1c(C(=O)O)nc(/C=C\C(=O)O)[nH]c1=O | / | -10%[10 µM] | / | / | / | / | / | /
C#CCN1C(C)=C(C(=O)OC)[C@@H](c2cccc([N+](=O)[O-])c2)C(C(=O)OCC)=C1C | / | -9%[1.9 µM] | / | / | / | / | / | /
O=C(O)c1ccc(N2C(=O)c3[nH]nc(-c4ccccc4)c3C2c2cccc(F)c2)cc1 (configuration not stated) | / | / | / | ? | / | -5 | -18% | 32µM*
CC(C)OCCCn1c(=O)c2ccccc2n2c(-c3ccccc3)nnc12 | / | / | / | 9% | / | / | / | /
CC(=O)c1ccc(NC(=O)CSc2nccn2Cc2ccc3c(c2)OCO3)cc1 | / | / | / | -5% | / | / | / | /
CCn1cc(C(=O)NCc2ccco2)c(=O)c2cc(S(=O)(=O)N3CCC(C)CC3)ccc21 | ? | -62%[0.074 µM] | 8% | 33µM* | ? | 2 | 3% | 18µM*
COc1ccc(-n2c(=O)c3c4c(sc3n(Cc3cc(C)ccc3C)c2=O)CN(C(C)=O)CC4)c(OC)c1 | / | / | / | ? | / | 1 | ? | 14µM*
C[C@H]1CN([C@@H](C)CO)C(=O)c2cccc(NS(=O)(=O)c3ccc(Cl)cc3)c2O[C@@H]1CN(C)CC1CCCCC1 | / | / | 3% | 45µM* | / | -4 | 4% | 32µM*
Nc1nc(Nc2cccc(F)c2)nc(NCc2ccco2)c1[N+](=O)[O-] | 0%[9.22 µM] | 9%[10 µM] | 12% | ? | -23% | -5 | 4% | 32µM*
C=CCn1c(SCc2nc3sc(C(=O)O)c(C)c3c(=O)[nH]2)nnc1-c1ccc(C(C)(C)C)cc1 | 0%[9.22 µM] | 1%[10 µM] | 3% | ? | 14% | -5 | 2% | 22µM*
CC(C)c1ccc(N2C(=O)CC(Sc3ncn[nH]3)C2=O)cc1 (configuration not stated) | -5%[9.22 µM] | 1% | 0% | -1% | -8%[46.1 µM] | / | / | /
CCCS(=O)(=O)NCCc1sc2nc(-c3ccc(Cl)cc3)nn2c1C | / | / | / | -8% | / | / | / | /
CCN(CC)C(=O)c1sc2c(c1C)c(=O)n(CCc1ccccc1)c(=O)n2Cc1cc(C)ccc1C | / | / | / | 10µM* | / | -8 | -2% | 8.9µM*
CC(C)Cn1c(=O)c2sccc2n2c(CCCC(=O)N3CCN(c4ccc(F)cc4)CC3)nnc12 | / | / | / | 16% | / | / | / | /
CCC(c1nnnn1C1CCCCC1)N(Cc1ccco1)Cc1cc2ccc(OC)cc2[nH]c1=O (configuration not stated) | ? | -24%[10 µM] | -4% | ? | ? | -5 | 4% | ?
CCOc1ccc(C(=O)Nc2ccc3nc(SCC(=O)N4CCOCC4)sc3c2)cc1 | / | / | / | 20% | / | / | / | /
Cc1nn(-c2ccccc2)c2c1C(c1ccc(O)c(O)c1)N1C(=N2)C(Nc2ccccc2)=Nc2ccccc21 (configuration not stated) | -31% | -80% | 14% | 29µM* | ? | 1 | 5% | 40µM*
COc1ccc(NC(=O)Cn2c(=O)oc3cc(S(=O)(=O)N4CCC(C)CC4)ccc32)c(OC)c1 | / | / | / | 0% | / | / | / | /
NCCC[C@@](N)(C(=O)O)C(F)F | / | -1%[1.9 µM] | / | / | / | / | / | /
Cc1cc(C)nc(SCC(=O)NC2=NN=C(c3ccc(Br)cc3)CS2)n1 | ? | -14% | -4% | ? | -18%[46.1 µM] | -3 | 140% | 45µM*
CC(=O)NC1C(=O)N(CCN2CCOCC2)c2ccc(Cl)cc21 (configuration not stated) | / | / | -3% | 41µM* | / | 5 | ? | -118%
CCOC(=O)CC(=O)CSc1nc2c(sc(=S)n2-c2ccc(OCC)cc2)c(=O)[nH]1 | -3% | / | 0% | 6% | -53% | / | / | /
CCC(=O)NC1CCc2cccc(OC)c2C1 (configuration not stated) | / | -29% | / | / | / | / | / | /
CCCCNC(=O)CCCN1C(=O)c2ccccc2Sc2ncccc21 | / | / | / | -4% | / | / | / | /
COc1ccc(NC(=O)Cn2c(=O)oc3cc(S(=O)(=O)NC4CCCC4)ccc32)cc1OC | / | / | / | 0% | / | / | / | /
SMILES | HttQ103 aggreg | HTT cytoprotect | AT treatment | mIDH1 inhibitor | NPSR antag | IDH1 autofl | WT IDH1 inh | IDH1 R132H conf
Cc1ccc(C)c(/C(=N\N=C(N)N)C2CC2)c1 | / | -11%[10 µM] | / | / | / | / | / | /
Cc1ccc(S(=O)(=O)Nc2ccc(S(=O)(=O)Nc3nccs3)cc2)cc1C | / | / | -2% | 52µM* | / | 2 | 15% | 45µM*
CC(=O)N1c2ccc(S(=O)(=O)N(C)CC(=O)N(Cc3ccccc3)C(C)C)cc2CC1C (configuration not stated) | / | / | / | -7% | / | / | / | /
O=C(NNC(=S)Nc1ccccc1)c1cccc(Br)c1 | -2%[9.22 µM] | 5% | / | -2% | -23%[46.1 µM] | / | / | /
CCOc1cccc(/C=N/NC(=O)c2ccc3c(c2)OCCO3)c1O | / | / | 3% | 3% | / | / | / | /
COc1ccccc1-c1noc(CSc2nnc(Cc3ccccc3)n2-c2ccc(C)c(C)c2)n1 | / | / | / | ? | / | -4 | 5% | ?
CSC1=NC(=O)/C(=C/c2ccc(SC)cc2)S1 | -28% | -7%[10 µM] | -3% | 35µM* | -46% | -3 | 71µM* | 40µM*
O=C(/C=C/c1ccccc1Cl)Nc1nc(-c2cccs2)ns1 | / | / | / | -1% | / | / | / | /
Cc1cccn2c(=O)c(/C=C(\C#N)S(=O)(=O)c3ccccc3)c(N3CCC(C(N)=O)CC3)nc12 | 0% | -7% | 2% | ? | -18%[46.1 µM] | 1 | -1% | 40µM*
